KB-3-1 cytotox: kills parental KB-3-1 adenocarcinoma cells; 400,000 tested, 1.4% active; AID 1347075; Potency, µM (series often up to 46.1 µM), actives largely listed as cytotoxic; KB-3-1 viability, CellTiter-Glo ATP luminescence, 72 h; note: % is set by controls: 0 for no effect and ±100 for the full control effect; nearly all actives have a fitted effect of over 60% in size
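Here the drug-naive KB-3-1 line serves as comparator for MDR sub-line selectivity; cells received compound titrations, 72 h at 37 °C, then CellTiter-Glo readout.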
HT1080 IDH1KD tx: HT-1080 IDH1 knockdown cell toxicity (counter line) | HT-1080 IDH1 knockdown viability, ATP luminescence, 48 h | Potency, µM (top dose mostly 46.1 µM), without a hit: at the top dose activity, negative = toxicity, hits mostly cytotoxic | 360,000 tested, 2% active | AID 686971;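 note: 0% = DMSO wells and -100% = cell-free medium wells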
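Assay cells: HT-1080 with IDH1 knockdown, 750 per well, RPMI/5% FBS. Exposure: 48 h at 37 °C following 2 h pre-incubation. Read: CellTiter-Glo luminescence; fitted concentration-response, curve class assigned.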
HT1080NT lethal: kills 2HG-producing HT-1080-NT fibrosarcoma cells | HT-1080-NT fibrosarcoma viability, CellTiter-Glo ATP luminescence, 48 h | Potency, µM (doses to about 46.1 µM), for inactives: at the top dose activity, negative = less viability, usual class: cytotoxic | 360,000 tested, 1.6% active | AID 686970;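 note: NT is the 2HG producing partner of a matched IDH1 knockdown line; 0% = DMSO-treated cells and -100% = media-only wells without cells; nearly all actives have a fitted effect of over 55% in size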
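Toxicity toward the 2HG-producing NT line was scored as %Activity, normalised to DMSO and no-cell wells, from CellTiter-Glo luminescence after 48 hours' treatment.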
KB-V1 cytotox: kills drug-selected multidrug resistant KB-V1 cells | KB-V1 MDR cells viability, CellTiter-Glo, 72 h | Potency, µM (highest dose often 46.1 µM), actives largely listed as cytotoxic | 400,000 tested, 3.4% active | AID 1347076; note: % is set by controls: 0 for no effect and ±100 for the full control effect; nearly all actives have a fitted effect of over 60% in size
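KB-V1, DMEM (no phenol red) + 10% FBS; cpd pin-transferred, titration series; 72 h, 37 degrees C; CellTiter-Glo, luminescence. Data normalized, curve-fit.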
SW480 rereplic: induces DNA re-replication in SW480 colon adenocarcinoma cells. SW480 DNA re-replication, Hoechst DNA content imaging, 48 h. Potency, µM (doses to about 46.1 µM), for inactives: at the highest dose re-replication activation, hits mostly activators. 340,000 tested, 1.8% active; note: % of control where 0% means no effect; nearly all actives have a fitted effect of over 55% in size
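Image-based read-out: total Hoechst fluorescence of nuclei (405 nm excitation, 500-530 nm emission), with hits raising the fraction of high-intensity nuclei. SW480 colon cells incubated 48 hr with compounds at 37 C.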
MCF10A rereplic: inducers of DNA re-replication in MCF 10A breast cells; MCF 10A DNA re-replication, Hoechst nuclear intensity, 48 h; Potency, µM (doses to about 46.1 µM), for the others: at the highest dose activity, positive = re-replication, usual class: activators; 350,000 tested, 2.9% active; AID 624296; note: % of control where 0% means no effect; nearly all actives have a fitted effect of over 50% in size
* = called active by the depositor; i = inactive; ? = inconclusive; nt = no result shown; [ ] = another dose, or the depositor's remark. Sampled rows, rich in hits. Any-hit rate of the full collection: about 8%. Calls come from the whole dose curve; as a rule, active = well fitted curve in the direction sought with a large enough effect; inconclusive = small, poorly fitted or top-dose-only effect, or another doubt; inactive = no such curve, though single readings can be large; an effect the other way counts as inactive or inconclusive. Potency is the fitted concentration of half-maximal effect.

SMILES	KB-3-1 cytotox	HT1080 IDH1KD tx	HT1080NT lethal	KB-V1 cytotox	SW480 rereplic	MCF10A rereplic
COc1ccccc1C(=O)NCC(=O)N/N=C/c1ccc2c(c1)OCO2	?	21µM*	?	i	?	?
COc1ccccc1N1C(=O)c2cccc3c(N(C)CCO)ccc(c23)C1=O	i	-6%	-8%	i	-5%[1.84 µM]	-3%
COc1ccc(CNC(=O)C2CCC(=O)N(CC3CCCCC3)C2)cc1 (configuration not stated)	i	11%	0%	i	14%	5%
CC(=O)Nc1ccc(C(=O)OCC(=O)NCc2cccs2)cc1	i	7%	5%	i	-24%	16%
O=S(=O)(c1ccc(F)cc1)N1CCCC(CO)C1 (configuration not stated)	i	6%	4%	i	-6%	-3%
N#Cc1c(NC(=O)c2ccccc2Cl)n(Cc2ccccc2)c2nc3ccccc3nc12	?	?	?	?	11µM*	?
COc1cc(C(=O)Nc2nc(-c3cccs3)cs2)cc(OC)c1OC	i	-10%	?	i	-8%	?
CCCCCc1ccc(OCCC[n+]2ccccc2)c(CCCCC)c1	12µM*	5.2µM*	3.7µM*	i	2%	?
COc1ccc(NC(=O)CC2C(=O)N(c3cccc(OC)c3)C(=O)N2CCc2cccs2)cc1 (configuration not stated)	i	nt	nt	i	nt	nt
COc1ccc2oc(C)c(C(N)=O)c2c1	i	-10%	-5%	i	-11%	-2%
COc1ccc(NC(C)=O)cc1NS(=O)(=O)c1ccc2c(c1)OCCO2	?	-6%	-2%	i	?	11%
Cc1ccc(N2C(=O)C3C4C=CC(C4)C3C2=O)cc1C (configuration not stated)	i	2%	4%	i	-4%	-12%
COc1ccc(/C(C)=N\NS(C)(=O)=O)c(OC)c1	i	14%	18%	i	0.58µM*	-6%
O=C(NC(=S)Nc1ccccc1N1CCCCC1)c1ccco1	?	-8%	-2%	?	-2%	?
COc1ccc(Cl)cc1NC(=O)NC(C)c1ccncc1 (configuration not stated)	i	4%	-27%	18µM*	0%	?
CCCCC(O)(c1ccc(OC)cc1)C(CN1CCOCC1)c1ccccc1 (configuration not stated)	i	?	?	?	25%	8%
CCCCC(O)(c1ccc(CC)cc1)C(CN1CCOCC1)c1ccccc1 (configuration not stated)	16µM*	?	?	i	?	?
Clc1ccc(Oc2ccccc2)c2ncccc12	i	0%	-2%	i	-6%	4%
CCc1cccc(CC)c1NC(=O)C1SC(=Nc2ccccc2C)C(c2nc3ccccc3s2)=C1N (configuration not stated)	?	-13%	-22%	i	8.2µM*	?
CCCCOc1ccc(-c2nnn(CC(=O)NCc3ccco3)n2)cc1	?	7.9µM*	7.1µM*	4.1µM*	1%	3%
O=S(=O)(Nc1ccc2c(c1)OCCO2)c1cccc2cccnc12	i	-3%	2%	16µM*	-8%	-4%
CCN(C(=O)COC(=O)c1ccccc1OCc1ccc(Cl)cc1)C1CCS(=O)(=O)C1 (configuration not stated)	nt	0%	0%	nt	-4%	0%
Nc1nnc(CCCCCc2nnc(N)s2)s1	i	-4%	-2%	i	1.5µM*	11%

Screening results as filed in PubChem.
